The nature of test [1]: qHTS assay to identify small molecule antagonists of the glucocorticoid receptor (GR) signaling pathway - cell viability counter screen (AID 720693). Also: nearly all actives have a fitted effect of over 55% in size. A general note: Quantitative high-throughput screening tests each substance at several concentrations.
A short description of test [2]: qHTS assay for identifying genotoxic compounds that show differential cytotoxicity against isogenic chicken DT40 cell lines with known DNA damage response pathways - Rev3 mutant cell line (AID 743014). Also: nearly all actives have a fitted effect of over 55% in size. Also: potency is read from the fitted curve at half-maximal effect.
The nature of test [3]: qHTS assay for identifying genotoxic compounds that show differential cytotoxicity against isogenic chicken DT40 cell lines with known DNA damage response pathways - Rad54/Ku70 mutant cell line (AID 743015). Also: nearly all actives have a fitted effect of over 60% in size. Also: potency is read from the fitted curve at half-maximal effect.
Test [4] in a line: qHTS assay to identify small molecule antagonists of the androgen receptor (AR) signaling pathway - cell viability counter screen (AID 743033; also: nearly all actives have a fitted effect of over 45% in size).
Test [5] addresses Androgen receptor (Homo sapiens) (UniProt P10275). The test can be described thus: qHTS assay to identify small molecule antagonists of the androgen receptor (AR) signaling pathway (AID 743035; active = well fitted inhibition curve with a large enough effect in the signal ratio in the repeat runs, not every such curve was filed as active; the % refers to the signal ratio; also: potency is read from the fitted curve at half-maximal effect). A digest of the protocol: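 Cell line: GeneBLAzer AR-UAS-bla GripTite (HEK293). Stimulus: R1881 added after compound. Exposure: 16 h, 37C, 5% CO2. Readout: LiveBLAzer B/G FRET fluorescence after 2 h at room temperature.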

For test [6] the target is unchanged. The test can be described thus: qHTS assay to identify small molecule agonists of the androgen receptor (AR) signaling pathway (AID 743036; active = well fitted activation curve with a large enough effect in the signal ratio in the repeat runs, with a control signal flat, not every such curve was filed as active; the % refers to the signal ratio). The gist of the method: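 Activation was read as beta-lactamase FRET signal from LiveBLAzer B/G substrate, added for 2 h at room temperature. Before that, GeneBLAzer AR-UAS-bla GripTite (HEK293) cells had 16 h compound exposure at 37C.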

For test [7] the target is unchanged. The test can be described thus: qHTS assay to identify small molecule agonists of the androgen receptor (AR) signaling pathway using the MDA cell line (AID 743040; also: nearly all actives have a fitted effect of over 20% in size). The gist of the method:
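MDA-kb2 breast carcinoma cells carrying MMTV-luciferase (responsive to AR and GR), plated 5 h then treated 16 h with compounds at 37C, 0% CO2. Read-out was ONE-Glo luminescence after 30 min at room temperature.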

Test [8] can be described thus: qHTS assay to identify small molecule antagonists of the androgen receptor (AR) signaling pathway using the MDA cell line - cell viability counter screen (AID 743041; also: nearly all actives have a fitted effect of over 45% in size). A digest of the protocol:
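MDA-kb2 AR-luc cells (MMTV-luciferase, AR/GR responsive) treated with compounds plus R1881 agonist for 16 h at 37C. CellTiter-Fluor added at 15.5 h; fluorescence read after 30 min in the same wells.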

Test [9] concerns the target Androgen receptor (Homo sapiens) (UniProt P10275). The test can be described thus: qHTS assay to identify small molecule antagonists of the androgen receptor (AR) signaling pathway using the MDA cell line (AID 743042; also: nearly all actives have a fitted effect of over 55% in size). A digest of the protocol: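 MDA-kb2 breast carcinoma cells carrying MMTV-luciferase (AR/GR responsive) were co-treated with compounds and the agonist R1881 for 16 h at 37C. Inhibition read as ONE-Glo luminescence; CellTiter-Fluor fluorescence measured in parallel for cytotoxicity.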

Test [10] can be described thus: qHTS assay to identify small molecule antagonists of the thyroid receptor (TR) signaling pathway - cell viability counter screen (AID 743064). Also: nearly all actives have a fitted effect of over 50% in size. A digest of the protocol:
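In-well cytotoxicity read by CellTiter-Fluor (30 min, 37 C) following 23.5 h exposure of GH3 cells bearing a TRE-luciferase sensor. Compounds were added alongside 1 nM (final) T3 to drive TR transactivation.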

The nature of test [11]: qHTS assay to identify small molecule antagonists of the thyroid receptor (TR) signaling pathway (AID 743065). Also: nearly all actives have a fitted effect of over 55% in size. Also: potency is read from the fitted curve at half-maximal effect. A digest of the protocol: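 GH3.TRE-Luc rat pituitary cells (two TREs driving luciferase) were dosed with compound, then stimulated with 1 nM T3 (final) for 23.5 h at 37 C. ONE-Glo luminescence was the read-out, with CellTiter-Fluor fluorescence as the cytotoxicity counter-screen.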

In test [12] the test system is thyroid hormone receptor (rat, GH3 cells). The test can be described thus: qHTS assay to identify small molecule agonists of the thyroid receptor (TR) signaling pathway (AID 743066; calls by dose curve).
Test [13] concerns the target Estrogen receptor (Homo sapiens) (UniProt P03372). The test can be described thus: qHTS assay to identify small molecule antagonists of the estrogen receptor alpha (ER-alpha) signaling pathway (AID 743069; active = well fitted curve in the direction sought with a large enough effect in the signal ratio in the repeat runs, not every such curve was filed as active; the % refers to the signal ratio). A digest of the protocol: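 HEK293 ER-alpha-UAS-bla GripTite cells, held overnight in 2% charcoal-stripped FBS, 5,000 cells/well, preincubated 4 h, then compound plus 17beta-estradiol for 18 h at 37C. Beta-lactamase read by LiveBLAzer B/G FRET substrate, 2 h at room temperature.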

Test [14] in a line: qHTS assay to identify small molecule antagonists of the estrogen receptor alpha (ER-alpha) signaling pathway - cell viability counter screen (AID 743074; calls by dose curve;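 also: HEK293 cells carrying ER-alpha-UAS-bla reporter stimulated with 17beta-estradiol; nearly all actives have a fitted effect of over 45% in size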).
The target of test [15] is Estrogen receptor (Homo sapiens) (UniProt P03372). The test can be described thus: qHTS assay to identify small molecule agonists of the estrogen receptor alpha (ER-alpha) signaling pathway (AID 743075; calls by dose curve).
Estrogen receptor (Homo sapiens), sequence (P03372 whole entry, looked up): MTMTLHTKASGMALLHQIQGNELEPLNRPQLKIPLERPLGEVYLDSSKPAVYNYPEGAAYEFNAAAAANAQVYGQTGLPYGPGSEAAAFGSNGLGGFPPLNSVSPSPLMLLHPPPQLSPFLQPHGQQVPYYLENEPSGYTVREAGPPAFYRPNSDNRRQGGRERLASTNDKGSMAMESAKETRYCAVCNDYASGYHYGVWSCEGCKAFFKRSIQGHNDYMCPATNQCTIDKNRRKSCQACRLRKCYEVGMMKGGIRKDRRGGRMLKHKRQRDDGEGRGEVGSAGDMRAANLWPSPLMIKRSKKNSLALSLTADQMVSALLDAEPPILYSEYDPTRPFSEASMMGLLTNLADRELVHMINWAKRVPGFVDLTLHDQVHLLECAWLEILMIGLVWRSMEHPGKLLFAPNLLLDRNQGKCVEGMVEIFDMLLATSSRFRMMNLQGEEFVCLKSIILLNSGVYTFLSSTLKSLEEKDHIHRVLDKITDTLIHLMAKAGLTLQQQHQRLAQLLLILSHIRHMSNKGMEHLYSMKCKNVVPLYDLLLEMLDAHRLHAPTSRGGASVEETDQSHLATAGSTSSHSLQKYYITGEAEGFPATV
Test [16] has the same target. The test can be described thus: qHTS assay to identify small molecule agonists of the estrogen receptor alpha (ER-alpha) signaling pathway using the BG1 cell line (AID 743079). Also: nearly all actives have a fitted effect of over 20% in size. Also: potency is read from the fitted curve at half-maximal effect.
The nature of test [17]: qHTS assay to identify small molecule antagonists of the estrogen receptor alpha (ER-alpha) signaling pathway using the BG1 cell line (AID 743080; calls by dose curve;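 also: BG1 cells stimulated with 17beta-estradiol alongside compound; nearly all actives have a fitted effect of over 25% in size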; also: potency is read from the fitted curve at half-maximal effect). The gist of the method:
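Luciferase inhibition measured with ONE-Glo after 30 min at RT in BG1Luc4E2 cells given test compounds and 17beta-estradiol for 21.5 h at 37 C; CellTiter-Fluor viability read in the same wells beforehand.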

Test [18] can be described thus: qHTS assay to identify small molecule antagonists of the estrogen receptor alpha (ER-alpha) signaling pathway using the BG1 cell line - cell viability counter screen (AID 743081).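 Also: compound given together with 17beta-estradiol as the ER stimulus; series mostly up to about 70 µM; nearly all actives have a fitted effect of over 45% in size.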
Test [19] concerns the target Aromatase (Homo sapiens) (UniProt P11511). The test can be described thus: qHTS assay to identify aromatase inhibitors (AID 743083). Also: nearly all actives have a fitted effect of over 55% in size. Also: potency is read from the fitted curve at half-maximal effect.
A short description of test [20]: qHTS assay for identifying genotoxic compounds that show differential cytotoxicity against isogenic chicken DT40 cell lines with known DNA damage response pathways - wild type cell line (AID 743012). Also: nearly all actives have a fitted effect of over 60% in size. Also: potency is read from the fitted curve at half-maximal effect. The gist of the method: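 Quantitative HTS on parental DT40 cells: 40 h compound treatment at 37 C/5% CO2, with viability then determined by CellTiter-Glo luminescence. Values serve as the DNA repair-proficient reference for differential cytotoxicity.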

Where “and” joins values, the source holds several entries; their conditions need not be identical. Equal values may be shown once. Results filed as inconclusive are left out. More than one record can exist for a structure, and the calls need not agree. Calls of active or inactive are those of the source. Unless noted, calls follow the shape of the dose curve; as a rule, active = well fitted curve in the direction sought with a large enough effect in the repeat runs; inconclusive = weak or mixed curves; inactive = no such curve, though single readings can be large; an effect the other way counts as inactive or inconclusive.

Aromatase (Homo sapiens), sequence (P11511 whole entry, looked up): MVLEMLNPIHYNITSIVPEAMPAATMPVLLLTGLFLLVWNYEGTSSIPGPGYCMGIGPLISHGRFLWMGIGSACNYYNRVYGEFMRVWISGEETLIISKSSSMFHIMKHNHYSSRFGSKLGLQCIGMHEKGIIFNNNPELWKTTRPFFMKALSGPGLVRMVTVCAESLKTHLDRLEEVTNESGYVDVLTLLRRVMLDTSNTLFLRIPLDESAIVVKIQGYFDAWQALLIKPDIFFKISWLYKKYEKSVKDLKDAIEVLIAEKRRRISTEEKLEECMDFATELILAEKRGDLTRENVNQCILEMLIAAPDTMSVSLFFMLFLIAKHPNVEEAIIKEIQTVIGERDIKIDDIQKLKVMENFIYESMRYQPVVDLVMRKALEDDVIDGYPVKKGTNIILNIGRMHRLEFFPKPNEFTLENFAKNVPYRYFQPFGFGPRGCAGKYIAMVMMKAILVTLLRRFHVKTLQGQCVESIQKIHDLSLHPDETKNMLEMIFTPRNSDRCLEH
Androgen receptor (Homo sapiens), sequence (P10275 whole entry, looked up): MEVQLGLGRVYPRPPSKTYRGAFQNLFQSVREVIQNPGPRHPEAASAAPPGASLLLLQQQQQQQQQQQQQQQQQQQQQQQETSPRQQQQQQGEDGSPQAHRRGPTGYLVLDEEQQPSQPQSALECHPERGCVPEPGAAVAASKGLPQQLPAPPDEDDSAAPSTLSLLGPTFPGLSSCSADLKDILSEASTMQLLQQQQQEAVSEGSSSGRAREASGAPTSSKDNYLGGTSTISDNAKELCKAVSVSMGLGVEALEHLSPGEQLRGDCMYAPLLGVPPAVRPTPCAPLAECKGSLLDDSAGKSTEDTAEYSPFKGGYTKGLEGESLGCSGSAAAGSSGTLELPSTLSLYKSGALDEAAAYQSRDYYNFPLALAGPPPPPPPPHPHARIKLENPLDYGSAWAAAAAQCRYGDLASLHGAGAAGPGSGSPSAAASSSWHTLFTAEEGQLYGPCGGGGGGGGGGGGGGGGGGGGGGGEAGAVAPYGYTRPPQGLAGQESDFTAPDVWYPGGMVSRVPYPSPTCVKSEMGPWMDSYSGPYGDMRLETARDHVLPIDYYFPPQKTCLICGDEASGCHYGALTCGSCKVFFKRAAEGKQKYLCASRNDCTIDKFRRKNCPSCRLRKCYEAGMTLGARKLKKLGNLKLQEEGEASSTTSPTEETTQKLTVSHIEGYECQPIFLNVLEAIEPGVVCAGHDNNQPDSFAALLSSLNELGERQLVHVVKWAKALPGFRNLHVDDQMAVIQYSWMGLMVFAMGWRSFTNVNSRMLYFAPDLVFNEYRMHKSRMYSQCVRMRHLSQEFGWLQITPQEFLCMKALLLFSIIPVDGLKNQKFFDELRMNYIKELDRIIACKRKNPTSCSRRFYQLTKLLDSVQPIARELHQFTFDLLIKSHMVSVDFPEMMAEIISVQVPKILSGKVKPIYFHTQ

For `c1ccc(-c2ccccc2)cc1`, the call in test [1], in test [4], in test [6], in test [7], in [8] and in test [9] was inactive. The outcome in [12] and in test [18] was inactive. Besides, the Potency entry in [2], in test [3], in test [5], in [10], in [11] and in test [13] was “inactive” each time. Besides, the Potency entry in test [14], in test [15], in test [16], in test [17] and in test [19] was “inactive” in each case.

For `CC(C)=C[C@@H]1[C@@H](C(=O)OCc2coc(Cc3ccccc3)c2)C1(C)C`, the compound was called inactive in test [1], in test [4], in [8], in test [12] and in test [18]. Also, the Potency entry in [20] was “inactive and 27.3 µM (active)”; in [2] it was “inactive and 34.4 µM (active)”. For the same compound, the Potency entry in test [10], in [11], in test [13], in test [14], in [15] and in test [16] was “inactive” each time. The Potency result in test [17] and in test [19] was “inactive” in each case.

For the compound `C[C@]12CC[C@H]3[C@@H](CC[C@@]45O[C@@H]4C(O)=C(C#N)C[C@]35C)[C@@H]1CC[C@@H]2O`, the compound was classed as inactive in test [1], in test [4], in test [8] and in test [18]. In addition, the Potency entry is “inactive and 61.1 µM (active)” in [20]; “inactive and 27.3 µM (active)” in [2]; 30.6 µM (active) in [3]. The Potency result in test [14] and in test [19] was “inactive” throughout.

In the case of `CCCC1COC(Cn2cncn2)(c2ccc(Cl)cc2Cl)O1` (stereo not drawn), the outcome in test [1], in test [6], in test [7], in test [8], in [12] and in test [18] was inactive. Besides, the Potency was 55.5 µM (active) and 12.2 µM (active) in [20]; 27.8 µM (active) and 19.3 µM (active) in [2]; 55.5 µM (active) and 17.2 µM (active) in test [3]; 49.9 µM (active) and 43.6 µM (active) in [5]; 55.5 µM (active) and 54.5 µM (active) in test [11]; 27.8 µM (active) and 68.6 µM (active) in test [17]. Moreover, the Potency in test [19] is 31.2 µM (active) and 24.3 µM (active). Also, the Potency entry in test [10], in test [13], in test [14] and in [15] was “inactive” each time.

`CCCCOC(=O)c1ccccc1C(=O)OCCCC`: the compound was classed as inactive in test [1], in [4], in test [8], in [12] and in test [18]. The Potency entry in [2], in test [3], in test [10], in test [11], in test [13] and in [14] was “inactive” throughout. The Potency entry in test [15], in test [17] and in test [19] was “inactive” each time. Also, the Potency in test [16] is 77 µM (active) and inactive.

Regarding `Clc1ccccc1Cl`, the compound was classed as inactive in test [1], in test [4], in [8], in [12] and in test [18]. Besides, the Potency result in [20], in [2], in test [3], in [10], in [11] and in test [14] was “inactive” throughout. Also, the Potency entry in [19] is “inactive”.

Regarding `CCC(C)(CC)c1cc(NC(=O)c2c(OC)cccc2OC)on1`, the result in test [1], in [4], in [8], in test [12] and in test [18] was inactive. Also, the Potency is 52.4 µM (active) in test [20], 66 µM (active) in [2], 46.7 µM (active) in test [3] and 54.6 µM (active) in test [11]. The Potency result in test [10], in test [14] and in [19] was “inactive” each time.

For the compound `Nc1ccc(Cc2ccc(N)cc2)cc1`, the outcome in test [1], in test [4], in test [8], in test [12] and in test [18] was inactive. Also, the Potency entry in test [20], in test [3], in test [10], in test [11], in test [14] and in test [19] was “inactive” each time. Moreover, the Potency result in [2] was “inactive and 48.6 µM (active)”.

With `CCCCCCCCCCCC#N`, the compound was classed as inactive in test [1], in test [4], in test [8], in test [12] and in test [18]. Further, the Potency entry in test [20], in test [2], in [3], in test [10], in test [11] and in test [14] was “inactive” throughout. For the same compound, the Potency entry in test [19] was “inactive”.

These data come from PubChem BioAssay (Tox21).
